FLuc counter – firefly luciferase modulation, counter-screen for miR-21 project; AID 588342; purified FLuc, Km substrates, luminescence inhibition; P08659; Potency, µM (highest dose often 57.5 µM), without a hit: at the top dose activity change, negative = inhibition, usual class: inhibitors; 6.9% of 360,000 active;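 also: plate controls were vehicle for no effect and reference inhibitor for full effect; nearly all actives have a fitted effect of over 55% in size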
Target sequence (P08659 whole entry, looked up): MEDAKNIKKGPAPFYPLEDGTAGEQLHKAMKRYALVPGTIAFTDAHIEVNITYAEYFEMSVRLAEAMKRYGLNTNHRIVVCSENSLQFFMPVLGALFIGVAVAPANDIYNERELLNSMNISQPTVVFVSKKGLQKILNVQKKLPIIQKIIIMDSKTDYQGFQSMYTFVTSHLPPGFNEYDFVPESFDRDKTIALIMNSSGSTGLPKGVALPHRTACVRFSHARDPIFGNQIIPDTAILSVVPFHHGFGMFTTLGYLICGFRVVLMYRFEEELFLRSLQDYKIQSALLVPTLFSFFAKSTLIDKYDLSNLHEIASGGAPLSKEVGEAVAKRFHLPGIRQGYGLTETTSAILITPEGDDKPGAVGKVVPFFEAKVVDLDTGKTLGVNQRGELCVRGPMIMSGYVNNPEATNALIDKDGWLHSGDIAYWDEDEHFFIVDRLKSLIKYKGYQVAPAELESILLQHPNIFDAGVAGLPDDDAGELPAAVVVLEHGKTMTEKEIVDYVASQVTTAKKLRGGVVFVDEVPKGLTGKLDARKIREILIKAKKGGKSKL
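Biochemical qHTS of compounds, final roughly 60 µM downward over six points, against 10 nM purified firefly luciferase using Km concentrations of substrates (10 uM D-luciferin, 10 uM ATP) in Tris acetate pH 7.5 buffer; luminescence output.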
ELG1 repair inh – ELG1-dependent DNA repair inhibition; HEK293T ELG1-luciferase reporter, luminescence, 16 h; DNA damage induced by 5-fluorouridine; Potency, µM (top dose mostly 46.1 µM), for the others: top-dose activity change, negative = inhibition, actives largely listed as inhibitors; 2.3% of 330,000 active; also: % is scaled to controls: 0 for no effect and ±100 for the full control effect; nearly all actives have a fitted effect of over 55% in size
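In this reporter screen, reduction of luminescence relative to DMSO vehicle indicated activity. Compounds and 5-fluorouridine were added together to 2,000 cells per well, incubated for 16 hr at 37 °C, then developed with ONE-Glo.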
SMN2 splice up – increases expression of the SMN2 splice variant; HEK293 SMN2-luciferase splicing reporter, luminescence, 30-36 h; Potency, µM (doses to about 46.1 µM), for the others: at the highest dose activity change, positive = activation, actives largely listed as activators; 2.8% of 210,000 active; AID 1458; also: % of control where 0% means no effect; nearly all actives have a fitted effect of over 55% in size
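HEK293 cells carry an SMN2 minigene-luciferase reporter in which exon 7 inclusion puts luciferase in frame. Cells were seeded at 2000 cells/well, attached for 10-12 hours, then exposed to compounds for 30-36 hours at 37C before ONE-Glo luminescence.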
NPC1 promoter act – activators of NPC1 promoter | 2.4% of 320,000 active | Huh7 NPC1 promoter luciferase reporter, 24 h | Potency, µM (top dose mostly 9.22 µM), inactives show at the top dose activation, most hits filed as activators; also: % of control where 0% means no effect; nearly all actives have a fitted effect of over 60% in size
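Quantitative HTS used a cell-based reporter: Huh7 cells stably bearing the NPC1 promoter upstream of luciferase were treated with compounds for 24 h, and promoter activation was read as luminescence.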
Rab9 prom act – activates the Rab9 promoter; Huh7 Rab9 promoter-luciferase reporter, luminescence, 24 h; Potency, µM (top dose mostly 9.22 µM), for the others: at the top dose activation, negative = inhibition, most hits filed as activators; 2.8% of 320,000 active; AID 485297; also: % of control where 0% means no effect; nearly all actives have a fitted effect of over 60% in size
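Huh7 cells stably carrying a Rab9 promoter-luciferase reporter, 1500 cells per well in OP-MEM I with 10% FBS, treated with compound 24 hours at 37C. Luciferase activity read by luminescence after 10 minutes with Amplite reagent.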
ELG1 genotoxic – genotoxicity induction in ELG1-luciferase HEK293T cells | HEK293T ELG1-luciferase reporter, luminescence, 16 h | Potency, µM (doses to about 46 µM), for inactives: top-dose activity change, positive = activation, hits mostly activators | 1.3% of 330,000 active | AID 504466; also: % of control where 0% means no effect; nearly all actives have a fitted effect of over 60% in size
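After overnight (16 hr) compound treatment at 37 °C, ELG1-luciferase HEK293T cells were lysed with ONE-Glo; luminescence quantified 30 min later at room temperature.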
The depositor's hits bear a star; ? = inconclusive; nt = not tested or not shown; [ ] = dose if it differs, or a comment. Shown are actives, neighbours in structure and some others; about 9.2% of the full set was active somewhere. Calls follow the shape of the dose curve; as a rule, active = well fitted curve in the direction sought with a large enough effect; inconclusive = small, poorly fitted or top-dose-only effect, or another doubt; inactive = no such curve, though single readings can be large; an effect the other way counts as inactive or inconclusive. Potency is read from the fitted curve at half-maximal effect.

SMILES | FLuc counter | ELG1 repair inh | SMN2 splice up | NPC1 promoter act | Rab9 prom act | ELG1 genotoxic
O=C1/C(=C\c2cccc([N+](=O)[O-])c2O)SC(=S)N1Cc1ccccc1 | -17% | 8.2µM* | nt | -6% | -18% | -9%
O=C(COC(=O)c1ccc[nH]c1=O)c1ccc(Cl)s1 | 15µM* | -7% | 8% | -4% | 3% | -2%
CC(C)(O)C#Cc1ccc(CN2CCCC(CNC(=O)c3ccco3)C2)cc1 (stereo not given) | -4% | 1% | nt | 1% | 4% | 2%
CSc1ncc(C(=O)N2CCN(c3cccc(Cl)c3)CC2)c(C)n1 | -8% | nt | nt | nt | nt | nt
COCCNC(=O)Cn1c(=O)n(-c2ccc(C)c(C)c2)c(=O)c2c3c(sc21)CCCCC3 | -9% | nt | 0% | nt | nt | nt
CCOc1ccc(CCNC(=O)Cn2nnc(-c3ccccc3)n2)cc1OCC | 5% | nt | -10% | nt | nt | nt
CCc1cccc(C)c1Nc1c(-c2ccc(SC)cc2)nc2sccn12 | -14% | nt | 19% | nt | nt | nt
C=C(C(=O)OC)C(NC(=O)OC)c1ccccc1 (stereo not given) | nt | nt | -3% | nt | nt | nt
CN(C(=O)COc1ncnc2sccc12)c1ccccc1 | -1% | -4% | -18% | 1% | -13% | 1%
Oc1c(N=NC(=S)Nc2ccccc2F)c2ccccc2n1Cc1ccccc1 | -1% | 8.2µM* | -37% | -6% | -8% | -13%
Cc1ccc(CS/C(Nc2ccccc2C)=C(\C#N)C(=O)NCc2ccco2)c(C)c1 | -2% | 15µM* | -23% | -3% | 1% | -7%
NC(=O)c1c(NC(=O)c2ccccc2)sc2c1CCC2 | 4.8µM* | ? | nt | 2µM* | 3.2µM* | 5.8µM*
COc1cc(-c2cc(-c3ccc(O)cc3)nc(N)c2C#N)ccc1O | 1% | ? | nt | -4% | -8% | -12%
CCN(CC)CCCNC(=O)c1cc(-c2ccccc2)c(N2CCCCC2)s1 | 0% | 15% | nt | -3% | -3% | 0%
COC(=O)c1cc(CSc2nc3ccccc3[nH]2)oc1C | 7.6µM* | ? | -45% | ? | ? | 9.2µM*
Cc1ccccc1C(=O)N1c2ncnn2C2(CCCCC2)[C@@H]2CCCC[C@@H]21 | 2% | nt | nt | nt | nt | nt
Cc1ccc(NC(=S)N2CCC(c3ccccc3)C2)c(Cl)c1 (stereo not given) | 1.5µM* | ? | 11µM* | 0.5µM* | 0.28µM* | 2.3µM*
O=C(NCc1ccccn1)c1cccc(NS(=O)(=O)c2ccc(Br)cc2)c1 | 3% | -3% | nt | -3% | 3% | -2%
O=C1/C(=C\c2ccc(O)cc2)SC(=S)N1Cc1ccccc1 | -19% | 3% | nt | 0% | -2% | 1%
COc1ccc(-c2ccc(SCC(=O)NC3CCCC3)nn2)cc1OC | 15µM* | ? | nt | 11% | 3% | 18%
CCN(CC)c1ccc(NC(=O)CN2C(=O)CSc3ncccc32)c(C)c1 | -10% | ? | -73% | -19% | -29% | -9%
COc1ccc(-c2nc3ccccc3s2)cc1NC(C)=O | 6.7µM* | ? | 11µM* | 2.5µM* | 2.2µM* | 16µM*
CCn1c(SCc2cccc(F)c2)nnc1-c1ccncc1 | 1% | 2.6µM* | nt | 0% | 0% | -3%
COc1ccc(C(=O)Nc2ccc3c4c(cccc24)CC3)cc1 | 15µM* | ? | 0% | ? | ? | 12%
COc1ccc(N=CC2=C(O)CC(C)(C)CC2=O)cc1 | 19µM* | ? | -12% | -2% | 11% | ?
COc1ccccc1Cc1nnc(NC(=O)C2CCN(C(=O)c3ccco3)CC2)s1 | -2% | -6% | nt | -1% | 1% | -10%
Cc1c(CCC(=O)NCCCCCC(=O)O)c(=O)oc2c(C)c3oc4c(c3cc12)CCCC4 | ? | -1% | nt | 1% | -3% | 4%

Compound activity from PubChem BioAssay.
